Results filed as inconclusive are left out. Calls of active or inactive are those of the source. The call rests on the fitted dose curve; in most records, active means well fitted activation curve with a large enough effect; inconclusive means small, poorly fitted or top-dose-only effect; inactive means no such curve, though single readings can be large or run the other way.
Assay: qHTS assay for re-activators of p53 using a Luc reporter: Hit Validation with no p53 Expressed
Settings: p53-null cells, luciferase reporter counter-screen; series mostly up to 46.1 µM
Description: The p53 tumor suppressor plays a key role in suppression of tumorigenesis and in human carcinogenesis. It is frequently found inactivated in human cancers, mainly by point mutation. These point mutations are found in a wide variety of human cancers and a majority of them affect the DNA binding domain of the protein. The point mutations either alter native p53 conformation or abolish DNA contact. Additionally, cancer cells with p53 mutations are more resistant to chemo-radiation therapies.
This counter screen was run against the hits identified from the primary screen. It uses a cell line that was not transfected with p53. Compounds that show activity in this counter screen show unspecific activation of the assay system and are excluded from further consideration.
NIH Chemical Genomics Center [NCGC]
NIH Molecular Libraries Probe Production Centers Network [MLPCN]
Assay Provider (PI): Yi Sung, University of Michigan at Ann Arbor
5ul of 1000 cells per well are dispensed in all wells except column 4, into white solid-bottom TC-treated Kalypsys plates. The cells are kept in Opti-MEM and supplemented with 10% FBS and dispensed using a Multidrop (Thermo). Then using the Kalypsys pin-tool, 23nl of compounds are pinned. The compounds are starting concentration at 10mM, with 1:5 dilution, 4 points, and the control compound nocodazole is pinned in column 1 at 25mM, 1:3 dilution, in duplicate, 25mM nocodazole is pinned in column 2. Please note, all concentrations are working concentrations. 5ul of 1pM purified luciferase enzyme is dispensed using the Kalypsys dispenser in column 4. Plates are incubated for 24 hrs at 37 deg C, 5% CO2, and 95% humidity. Then 4ul of the detection reagent Amplite (ABD Bioquest) is added using the Kalypsys dispenser. Plates are incubated for 10 min at ambient room temperature and are then read on the ViewLux (Perkin Elmer) using a clear filter for a luminescent read-out.

Row | Structure (SMILES) | outcome
1 | COc1ccc(NC(=O)C2C3CCC(O3)C2C(=O)O)c(OC)c1 (configuration not stated) | inactive
2 | O=C(c1cc2c(s1)CCCC2)N1CCC2(CC1)OCCO2 | inactive
3 | COC(=O)C1=C(c2cccc(C#N)c2)C[C@@H]2CC[C@H]1N2C(=O)NC1CC1 | inactive
4 | O=C(N/N=C/c1c(O)n(C2CC2)c(=S)[nH]c1=O)c1ccccc1 | inactive
5 | O=C(N/N=C/c1c(O)n(Cc2ccccc2)c(=O)[nH]c1=O)c1ccccc1 | inactive
6 | C=C(C)C(Cc1c(OC)ccc(C(=O)/C=C/c2ccc(O)cc2)c1O)OO (configuration not stated) | inactive
7 | N#Cc1cc2c(nc1SCC(=O)Nc1cc(Cl)ccc1Cl)C1CCN2CC1 | inactive
8 | COc1ccc(CN2CCNCC2)cc1 | inactive
9 | CN(C)P(=O)(C(Cl)=C(N1CCCCC1)N1CCCCC1)N(C)C | inactive
10 | COC(=O)C1=C(c2ccc(F)cc2OCc2ccccc2)C[C@@H]2CC[C@H]1N2C(=O)NCCOc1ccc(OC)cc1 | inactive
11 | CCCCCCOc1ccc(CN2CCN(C)CC2)cc1 | inactive
12 | N=C1c2ccccc2CN1CC(=O)c1ccccc1 | inactive
13 | Cc1cc(N2C(=O)C3CCCN3C2c2sccc2C)no1 (configuration not stated) | inactive
14 | Nc1c(C(=O)NCc2ccco2)c2nc3ccccc3nc2n1Cc1ccc(F)cc1 | inactive
15 | Nc1ccccc1N=Cc1c(O)n(CCC2=CCCCC2)c(=O)[nH]c1=O | inactive
16 | CC1CCCCC1NC1CCN(C)CC1 (configuration not stated) | inactive
17 | N#Cc1cc2c(nc1SCC(=O)Nc1ccc(Cl)cc1)C1CCN2CC1 | inactive

From PubChem BioAssay AID624331 (National Center for Advancing Translational Sciences (NCATS), 2012)
